# How the values were obtained:
# [1] = target: Death-associated protein kinase 1 (Homo sapiens) (UniProt P53355); conditions: at 10 µM
# [2] = target: Death-associated protein kinase 2 (Homo sapiens) (UniProt Q9UIK4); conditions: at 1 µM
# [3] = target: Death-associated protein kinase 2 (Homo sapiens) (UniProt Q9UIK4); conditions: at 10 µM
# [4] = target: T1, Serine/threonine-protein kinase DCLK2 (Homo sapiens) (UniProt Q8N568); conditions: at 1 µM
# T1 sequence (whole entry): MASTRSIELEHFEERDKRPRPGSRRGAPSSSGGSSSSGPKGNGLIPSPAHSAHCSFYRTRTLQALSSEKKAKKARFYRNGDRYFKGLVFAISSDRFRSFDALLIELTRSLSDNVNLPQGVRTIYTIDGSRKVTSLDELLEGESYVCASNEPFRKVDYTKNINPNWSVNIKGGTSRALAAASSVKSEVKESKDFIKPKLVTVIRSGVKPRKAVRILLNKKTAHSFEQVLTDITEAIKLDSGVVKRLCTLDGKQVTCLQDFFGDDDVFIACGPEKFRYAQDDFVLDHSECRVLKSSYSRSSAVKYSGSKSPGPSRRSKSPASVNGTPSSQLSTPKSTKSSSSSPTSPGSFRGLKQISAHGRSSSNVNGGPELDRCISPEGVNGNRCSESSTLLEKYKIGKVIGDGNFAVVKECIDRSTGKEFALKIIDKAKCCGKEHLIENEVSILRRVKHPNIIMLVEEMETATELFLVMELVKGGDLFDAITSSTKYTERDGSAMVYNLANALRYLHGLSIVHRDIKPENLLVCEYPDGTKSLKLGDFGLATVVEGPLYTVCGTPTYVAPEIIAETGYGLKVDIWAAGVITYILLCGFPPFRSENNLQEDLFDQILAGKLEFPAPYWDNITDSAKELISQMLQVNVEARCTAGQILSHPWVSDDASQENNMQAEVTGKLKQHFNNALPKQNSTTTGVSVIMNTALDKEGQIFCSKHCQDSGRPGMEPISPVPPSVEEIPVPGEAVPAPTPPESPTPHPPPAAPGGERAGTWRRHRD
# [5] = target: T1, Serine/threonine-protein kinase DCLK2 (Homo sapiens); conditions: at 10 µM
# [6] = target: T2, Discoidin domain-containing receptor 2 (Homo sapiens) (UniProt Q16832); conditions: at 1 µM
# T2 sequence (whole entry): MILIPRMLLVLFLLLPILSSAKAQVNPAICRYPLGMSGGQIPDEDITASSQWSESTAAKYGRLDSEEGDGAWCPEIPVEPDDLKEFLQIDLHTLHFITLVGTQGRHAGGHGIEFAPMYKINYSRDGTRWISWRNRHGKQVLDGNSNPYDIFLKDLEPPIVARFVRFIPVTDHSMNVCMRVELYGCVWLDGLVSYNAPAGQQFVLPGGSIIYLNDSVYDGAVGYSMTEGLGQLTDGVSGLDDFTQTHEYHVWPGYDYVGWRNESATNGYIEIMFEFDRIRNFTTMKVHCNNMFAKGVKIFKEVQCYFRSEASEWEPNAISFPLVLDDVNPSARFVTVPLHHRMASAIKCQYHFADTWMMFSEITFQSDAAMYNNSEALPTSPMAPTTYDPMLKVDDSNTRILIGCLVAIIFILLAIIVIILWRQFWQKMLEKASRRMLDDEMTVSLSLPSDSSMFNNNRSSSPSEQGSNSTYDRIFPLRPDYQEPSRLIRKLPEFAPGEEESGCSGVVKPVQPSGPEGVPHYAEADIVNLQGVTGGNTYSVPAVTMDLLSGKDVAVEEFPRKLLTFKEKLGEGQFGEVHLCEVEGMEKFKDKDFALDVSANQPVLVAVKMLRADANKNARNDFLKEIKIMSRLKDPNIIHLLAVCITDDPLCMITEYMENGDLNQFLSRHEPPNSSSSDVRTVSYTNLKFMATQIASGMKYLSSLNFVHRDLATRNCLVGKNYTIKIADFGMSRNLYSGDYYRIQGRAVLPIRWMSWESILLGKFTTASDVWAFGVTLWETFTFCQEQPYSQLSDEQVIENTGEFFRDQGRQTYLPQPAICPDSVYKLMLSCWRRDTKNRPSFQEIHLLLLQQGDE
# [7] = target: T2, Discoidin domain-containing receptor 2 (Homo sapiens); conditions: at 10 µM
# [8] = target: T3, Myotonin-protein kinase (Homo sapiens) (UniProt Q09013); conditions: at 10 µM
# T3 sequence (whole entry): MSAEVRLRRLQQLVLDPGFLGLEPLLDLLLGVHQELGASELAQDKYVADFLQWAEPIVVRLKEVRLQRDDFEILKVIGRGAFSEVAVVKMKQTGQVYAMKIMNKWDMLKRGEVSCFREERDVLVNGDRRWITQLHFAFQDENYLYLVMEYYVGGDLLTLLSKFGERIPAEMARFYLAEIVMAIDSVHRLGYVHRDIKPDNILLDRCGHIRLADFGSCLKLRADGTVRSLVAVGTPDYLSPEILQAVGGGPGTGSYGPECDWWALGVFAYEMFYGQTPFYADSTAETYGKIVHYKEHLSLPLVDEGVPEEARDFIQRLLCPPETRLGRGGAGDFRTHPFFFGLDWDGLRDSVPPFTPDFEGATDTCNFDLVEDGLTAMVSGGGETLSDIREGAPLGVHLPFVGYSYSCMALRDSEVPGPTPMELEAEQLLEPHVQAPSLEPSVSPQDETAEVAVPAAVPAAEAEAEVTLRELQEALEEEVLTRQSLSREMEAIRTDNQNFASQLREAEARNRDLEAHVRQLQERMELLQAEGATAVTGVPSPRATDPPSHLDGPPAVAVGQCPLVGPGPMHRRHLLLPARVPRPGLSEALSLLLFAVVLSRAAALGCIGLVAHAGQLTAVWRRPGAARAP
# [9] = target: T4, Serine/threonine-protein kinase 17A (Homo sapiens) (UniProt Q9UEE5); conditions: at 1 µM
# T4 sequence (whole entry): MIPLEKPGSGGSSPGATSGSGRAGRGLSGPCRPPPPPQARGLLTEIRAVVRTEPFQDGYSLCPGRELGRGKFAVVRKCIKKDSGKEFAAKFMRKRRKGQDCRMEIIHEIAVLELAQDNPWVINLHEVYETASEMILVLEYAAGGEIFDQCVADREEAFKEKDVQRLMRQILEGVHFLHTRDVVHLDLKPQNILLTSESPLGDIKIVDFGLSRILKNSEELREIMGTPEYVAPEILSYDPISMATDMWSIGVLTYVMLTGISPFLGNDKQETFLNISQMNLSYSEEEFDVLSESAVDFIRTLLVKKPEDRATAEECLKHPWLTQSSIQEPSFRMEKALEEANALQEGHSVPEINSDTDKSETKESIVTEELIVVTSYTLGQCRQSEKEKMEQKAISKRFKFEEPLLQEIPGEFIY
# [10] = target: T4, Serine/threonine-protein kinase 17A (Homo sapiens); conditions: at 10 µM
# [11] = target: T5, Ephrin type-A receptor 3 (Homo sapiens) (UniProt P29320); conditions: at 1 µM
# T5 sequence (whole entry): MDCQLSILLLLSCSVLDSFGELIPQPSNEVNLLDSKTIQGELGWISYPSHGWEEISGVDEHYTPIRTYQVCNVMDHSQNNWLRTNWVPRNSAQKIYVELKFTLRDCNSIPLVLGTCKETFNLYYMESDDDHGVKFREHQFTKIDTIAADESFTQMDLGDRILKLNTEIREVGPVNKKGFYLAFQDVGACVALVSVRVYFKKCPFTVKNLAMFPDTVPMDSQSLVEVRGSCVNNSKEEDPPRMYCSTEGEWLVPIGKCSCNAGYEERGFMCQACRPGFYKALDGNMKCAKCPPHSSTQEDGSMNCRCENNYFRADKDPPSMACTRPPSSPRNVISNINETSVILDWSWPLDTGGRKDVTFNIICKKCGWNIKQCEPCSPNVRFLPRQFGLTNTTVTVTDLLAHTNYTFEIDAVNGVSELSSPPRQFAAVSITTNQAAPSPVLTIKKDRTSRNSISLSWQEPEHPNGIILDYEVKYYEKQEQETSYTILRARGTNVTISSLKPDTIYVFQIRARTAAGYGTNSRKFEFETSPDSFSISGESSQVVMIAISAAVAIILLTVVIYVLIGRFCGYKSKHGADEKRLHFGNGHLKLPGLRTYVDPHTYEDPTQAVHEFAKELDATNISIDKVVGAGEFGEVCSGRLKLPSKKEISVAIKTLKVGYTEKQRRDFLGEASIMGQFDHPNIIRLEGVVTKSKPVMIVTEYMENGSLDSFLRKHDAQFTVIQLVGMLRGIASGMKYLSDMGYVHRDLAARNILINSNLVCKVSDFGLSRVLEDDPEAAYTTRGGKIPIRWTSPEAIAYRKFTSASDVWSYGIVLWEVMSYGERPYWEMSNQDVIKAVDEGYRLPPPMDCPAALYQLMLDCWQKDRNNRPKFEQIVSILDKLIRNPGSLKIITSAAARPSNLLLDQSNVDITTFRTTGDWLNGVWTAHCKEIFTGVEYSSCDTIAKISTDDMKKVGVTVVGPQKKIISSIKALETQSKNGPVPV
# [12] = target: T6, Dual specificity tyrosine-phosphorylation-regulated kinase 2 (Homo sapiens) (UniProt Q92630); conditions: at 1 µM
# T6 sequence (whole entry): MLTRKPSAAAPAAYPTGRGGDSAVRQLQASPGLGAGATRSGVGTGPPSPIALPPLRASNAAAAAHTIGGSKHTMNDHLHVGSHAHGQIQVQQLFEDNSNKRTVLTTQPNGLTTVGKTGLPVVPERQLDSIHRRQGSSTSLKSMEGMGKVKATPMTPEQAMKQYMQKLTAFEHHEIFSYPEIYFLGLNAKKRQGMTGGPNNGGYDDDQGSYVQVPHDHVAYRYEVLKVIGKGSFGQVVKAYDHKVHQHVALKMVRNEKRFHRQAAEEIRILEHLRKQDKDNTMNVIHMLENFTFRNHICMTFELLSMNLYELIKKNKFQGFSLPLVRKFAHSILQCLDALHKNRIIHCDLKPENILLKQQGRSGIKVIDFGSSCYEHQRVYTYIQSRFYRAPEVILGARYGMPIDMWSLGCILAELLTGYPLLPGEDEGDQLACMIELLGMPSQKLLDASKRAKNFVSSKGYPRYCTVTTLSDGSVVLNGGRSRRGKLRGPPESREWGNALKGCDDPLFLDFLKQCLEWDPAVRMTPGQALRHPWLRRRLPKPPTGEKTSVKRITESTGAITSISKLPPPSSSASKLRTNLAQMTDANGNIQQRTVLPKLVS
# [13] = target: T6, Dual specificity tyrosine-phosphorylation-regulated kinase 2 (Homo sapiens); conditions: at 10 µM
# [14] = target: T7, Ephrin type-A receptor 1 (Homo sapiens) (UniProt P21709); conditions: at 1 µM
# T7 sequence (whole entry): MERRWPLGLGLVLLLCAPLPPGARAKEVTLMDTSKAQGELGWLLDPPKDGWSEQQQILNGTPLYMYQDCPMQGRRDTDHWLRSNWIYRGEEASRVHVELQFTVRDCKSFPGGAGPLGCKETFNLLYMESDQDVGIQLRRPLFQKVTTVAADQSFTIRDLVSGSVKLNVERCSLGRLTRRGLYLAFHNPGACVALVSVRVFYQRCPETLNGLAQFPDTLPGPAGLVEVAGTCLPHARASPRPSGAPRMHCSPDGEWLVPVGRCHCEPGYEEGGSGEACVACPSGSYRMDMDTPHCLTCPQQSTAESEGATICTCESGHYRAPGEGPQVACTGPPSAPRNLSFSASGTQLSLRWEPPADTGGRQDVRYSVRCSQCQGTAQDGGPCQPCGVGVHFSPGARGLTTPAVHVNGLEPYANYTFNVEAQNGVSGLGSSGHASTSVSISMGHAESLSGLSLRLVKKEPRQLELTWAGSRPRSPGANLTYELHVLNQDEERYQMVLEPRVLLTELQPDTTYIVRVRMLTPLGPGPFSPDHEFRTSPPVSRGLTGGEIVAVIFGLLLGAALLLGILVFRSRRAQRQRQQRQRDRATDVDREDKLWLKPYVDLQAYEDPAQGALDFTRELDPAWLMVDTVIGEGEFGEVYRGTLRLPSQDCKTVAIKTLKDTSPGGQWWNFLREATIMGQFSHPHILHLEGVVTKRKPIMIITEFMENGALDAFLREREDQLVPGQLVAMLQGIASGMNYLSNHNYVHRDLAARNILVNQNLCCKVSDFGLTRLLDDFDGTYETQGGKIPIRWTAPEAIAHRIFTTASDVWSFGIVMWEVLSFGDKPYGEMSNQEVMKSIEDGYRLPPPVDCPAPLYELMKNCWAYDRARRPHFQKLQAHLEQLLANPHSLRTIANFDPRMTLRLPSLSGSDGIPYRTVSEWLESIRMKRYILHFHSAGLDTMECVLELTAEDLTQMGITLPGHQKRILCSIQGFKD
# [15] = target: T7, Ephrin type-A receptor 1 (Homo sapiens); conditions: at 10 µM
# [16] = target: Ephrin type-A receptor 2 (Homo sapiens) (UniProt P29317); conditions: at 1 µM
# [17] = target: Ephrin type-A receptor 2 (Homo sapiens) (UniProt P29317); conditions: at 10 µM
# [18] = target: T3, Myotonin-protein kinase (Homo sapiens); conditions: at 1 µM
# Death-associated protein kinase 2 (Homo sapiens), sequence (Q9UIK4 whole entry, looked up): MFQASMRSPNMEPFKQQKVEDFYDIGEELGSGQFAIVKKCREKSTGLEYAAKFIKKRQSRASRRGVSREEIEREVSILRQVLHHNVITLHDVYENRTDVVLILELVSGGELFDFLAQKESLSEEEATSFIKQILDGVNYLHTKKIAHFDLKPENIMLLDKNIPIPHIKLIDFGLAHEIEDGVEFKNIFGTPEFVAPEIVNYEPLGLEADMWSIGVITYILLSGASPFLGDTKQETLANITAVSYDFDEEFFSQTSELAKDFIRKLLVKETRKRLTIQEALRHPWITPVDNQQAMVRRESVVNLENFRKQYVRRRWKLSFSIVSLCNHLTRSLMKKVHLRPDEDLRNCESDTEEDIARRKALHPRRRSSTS
# Ephrin type-A receptor 2 (Homo sapiens), sequence (P29317 whole entry): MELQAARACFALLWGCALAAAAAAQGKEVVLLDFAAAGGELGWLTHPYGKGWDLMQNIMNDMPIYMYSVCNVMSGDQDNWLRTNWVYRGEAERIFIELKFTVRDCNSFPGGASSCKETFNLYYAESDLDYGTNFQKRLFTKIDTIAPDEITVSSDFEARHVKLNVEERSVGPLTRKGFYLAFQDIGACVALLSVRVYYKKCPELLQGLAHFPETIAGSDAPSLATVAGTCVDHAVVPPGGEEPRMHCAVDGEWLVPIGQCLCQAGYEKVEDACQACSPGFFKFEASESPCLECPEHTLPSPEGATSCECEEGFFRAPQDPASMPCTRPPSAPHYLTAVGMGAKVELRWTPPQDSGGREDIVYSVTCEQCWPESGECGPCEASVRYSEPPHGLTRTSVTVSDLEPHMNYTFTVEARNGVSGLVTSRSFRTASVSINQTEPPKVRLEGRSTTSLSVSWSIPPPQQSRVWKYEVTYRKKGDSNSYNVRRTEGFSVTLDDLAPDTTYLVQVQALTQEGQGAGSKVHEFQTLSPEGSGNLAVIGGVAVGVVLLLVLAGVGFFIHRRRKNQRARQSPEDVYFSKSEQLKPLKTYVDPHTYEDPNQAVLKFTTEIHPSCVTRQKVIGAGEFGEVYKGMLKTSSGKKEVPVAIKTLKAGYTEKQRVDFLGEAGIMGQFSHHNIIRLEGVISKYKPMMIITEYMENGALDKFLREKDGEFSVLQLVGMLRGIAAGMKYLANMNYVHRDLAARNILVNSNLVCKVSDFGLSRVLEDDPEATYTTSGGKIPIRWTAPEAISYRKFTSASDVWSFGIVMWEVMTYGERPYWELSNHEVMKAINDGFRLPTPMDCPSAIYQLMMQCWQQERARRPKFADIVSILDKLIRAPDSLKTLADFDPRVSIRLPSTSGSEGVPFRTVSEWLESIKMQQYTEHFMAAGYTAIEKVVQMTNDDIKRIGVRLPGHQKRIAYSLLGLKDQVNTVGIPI
# Death-associated protein kinase 1 (Homo sapiens), sequence (P53355 whole entry, looked up): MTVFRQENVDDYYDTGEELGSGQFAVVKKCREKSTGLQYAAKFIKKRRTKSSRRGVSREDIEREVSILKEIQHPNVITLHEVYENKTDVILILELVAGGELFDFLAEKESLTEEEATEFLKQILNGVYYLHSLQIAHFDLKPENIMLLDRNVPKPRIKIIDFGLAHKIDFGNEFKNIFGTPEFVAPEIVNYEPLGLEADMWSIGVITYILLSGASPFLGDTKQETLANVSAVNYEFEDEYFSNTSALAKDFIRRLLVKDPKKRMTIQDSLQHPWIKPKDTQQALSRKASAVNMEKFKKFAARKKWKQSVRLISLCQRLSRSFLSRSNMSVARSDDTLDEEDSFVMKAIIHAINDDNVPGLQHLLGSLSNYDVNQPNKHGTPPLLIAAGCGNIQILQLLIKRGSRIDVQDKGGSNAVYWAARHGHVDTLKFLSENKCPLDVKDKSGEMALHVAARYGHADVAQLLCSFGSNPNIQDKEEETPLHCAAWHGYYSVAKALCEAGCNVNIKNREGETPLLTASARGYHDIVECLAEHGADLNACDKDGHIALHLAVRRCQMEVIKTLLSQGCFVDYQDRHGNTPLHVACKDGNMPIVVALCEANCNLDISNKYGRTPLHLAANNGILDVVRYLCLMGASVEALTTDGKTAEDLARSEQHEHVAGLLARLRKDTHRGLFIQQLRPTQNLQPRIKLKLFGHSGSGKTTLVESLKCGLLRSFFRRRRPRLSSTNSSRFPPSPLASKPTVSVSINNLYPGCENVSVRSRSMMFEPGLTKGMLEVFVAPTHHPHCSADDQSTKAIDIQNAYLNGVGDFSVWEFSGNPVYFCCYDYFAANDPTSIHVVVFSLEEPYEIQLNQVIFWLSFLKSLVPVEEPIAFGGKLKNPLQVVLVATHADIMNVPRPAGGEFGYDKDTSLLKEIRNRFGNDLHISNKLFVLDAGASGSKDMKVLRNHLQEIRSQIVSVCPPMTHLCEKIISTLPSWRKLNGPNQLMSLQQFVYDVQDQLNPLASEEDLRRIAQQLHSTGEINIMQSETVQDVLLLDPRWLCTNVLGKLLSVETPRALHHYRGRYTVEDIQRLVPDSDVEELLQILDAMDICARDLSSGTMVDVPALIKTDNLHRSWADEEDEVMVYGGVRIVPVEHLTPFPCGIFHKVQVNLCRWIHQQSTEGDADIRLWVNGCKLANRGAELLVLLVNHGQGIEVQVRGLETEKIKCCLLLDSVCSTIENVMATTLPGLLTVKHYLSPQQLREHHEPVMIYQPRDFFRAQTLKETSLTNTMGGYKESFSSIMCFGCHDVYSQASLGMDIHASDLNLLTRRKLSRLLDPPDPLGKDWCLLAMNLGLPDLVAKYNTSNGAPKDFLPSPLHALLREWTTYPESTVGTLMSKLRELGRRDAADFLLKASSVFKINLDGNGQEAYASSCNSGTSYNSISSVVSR
SMILES,residual activity [1] [%],residual activity [2] [%],residual activity [3] [%],residual activity [4] [%],residual activity [5] [%],residual activity [6] [%],residual activity [7] [%],residual activity [8] [%],residual activity [9] [%],residual activity [10] [%],residual activity [11] [%],residual activity [12] [%],residual activity [13] [%],residual activity [14] [%],residual activity [15] [%],residual activity [16] [%],residual activity [17] [%],residual activity [18] [%]
O=C1NC(=O)C(c2cn(CCCO)c3ncccc23)=C1c1cnccn1,83,65,59,95,78,93,96,82,89,67,97,–,–,–,–,–,–,–
O=C1Nc2ccc(Cl)cc2/C1=C/c1cc(Cl)c(O)c(Cl)c1,46,69,28,61,73,–,–,138,71,17,91,83,70,84,87,99,76,–
O=C(c1ccccc1)c1ccc(N2CCOCC2)cc1O,100,89,–,64,93,111,93,–,–,–,–,100,93,88,95,99,95,138
